The source of these data is PubChem BioAssay (NCATS).

SMILES strings stand for the structures. Several values for one entry are separate records, joined by “and”; a condition that tells them apart may be missing. Equal values may be shown once. Inconclusive results are not listed. Where a call stands in place of a potency, no number is given. Values without a mark were called inactive. Activity calls are given as the source filed them. The call rests on the fitted dose curve; in most records, active means well fitted cell-killing curve with a large enough effect; inconclusive means small, poorly fitted or top-dose-only effect, or effect the other way; inactive means no such curve, though single readings can be large or run the other way.
Potency means the concentration at half of the fitted maximal effect.

The nature of the assay: Viability qHTS for spleen associated tyrosine kinase inhibitor (SYKi) drug resistant MV4-11 cells (AID 1963824). Further: nearly all actives have a fitted effect of over 35% in size. Conditions: SYKi-resistant MV4-11 viability, CellTiter-Glo, 72 h; series mostly up to 45 µM. An outline of the steps:
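SYK inhibitor-resistant MV4-11 AML cells, 500 per well, added to predispensed compounds and incubated 72 hr at 37 C, 5% CO2. Viability measured by CellTiter-Glo luminescence after 10 min at room temperature.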
A general note: Quantitative high-throughput screening tests each substance at several concentrations.
Turning to `CCCCCCCCCCC(CO)CCCCCCCC` (stereo unspecified), the Potency entry was “inactive”.

In the case of `CC(C)[C@@H]1CC[C@@H](C)CC1=O`, the Potency entry was “inactive”.

Turning to `NCCc1ccn[nH]1`, the Potency result was “inactive”.

On to `CN1CCN(c2cc3c(nn2)Oc2ccccc2N3C)CC1`, for which the Potency result is “inactive”.

As to `CC[C@@]1(c2ccccc2)NC(=O)N(C)C1=O`, the Potency result is “inactive”.

For the molecule `O=C1O[C@H]([C@@H](O)CO)C(O)=C1O`, the Potency entry is “inactive”.

Consider `CC1(C)Oc2ccc(C#N)cc2[C@@H](N2CCCC2=O)[C@@H]1O`, for which the Potency result was “inactive”.

As to `O=C(Nc1ccc(Cl)cc1)Nc1ccc(Cl)c(Cl)c1`, the Potency was 9.44 µM (active).

Take `C[N+](C)(C)CCOC(N)=O`: the Potency entry was “inactive”.

Regarding `CC[N+](CC)(CC)CCOC(=O)C(C1CCCC1)C1CCCC1`, the Potency is 11.9 µM (active).

Consider `CCOC(=O)n1ccn(C)c1=S`, for which the Potency result was “inactive”.

`C[C@@H]1CC[C@@]2(OC1)O[C@H]1C[C@H]3[C@@H]4CC[C@H]5C[C@@H](O)CC[C@]5(C)[C@H]4CC(=O)[C@]3(C)[C@H]1[C@@H]2C`: the viability, % of control was 73.5% [at 4.97 µM].

Take `C=CCOc1ccccc1OCC(O)CNC(C)C` (stereo unspecified): the Potency entry was “inactive”.

Turning to `CN(C(=O)C(Cl)Cl)c1ccc(OC(=O)c2ccco2)cc1`, the Potency entry was “inactive”.

For the molecule `CCCn1cnc2c1c(=O)n(CCCCC(C)=O)c(=O)n2C`, the Potency entry was “inactive”.

As to `CNCCC(Oc1ccccc1OC)c1ccccc1` (stereo unspecified), the Potency result is “inactive”.

Turning to `CCN1CCC[C@H]1CNC(=O)c1cc(S(N)(=O)=O)ccc1OC`, the Potency entry was “inactive”.

Turning to `CCC1(c2ccccc2)C(=O)NCNC1=O`, the Potency result is “inactive”.

In the case of `CC(C)(C)c1cc(C=O)cc(C(C)(C)C)c1O`, the Potency result was “inactive”.

Regarding `O=C(OCc1ccccc1)c1ccccc1`, the Potency result was “inactive”.

As for `Cc1nc(NC(=O)N2CCC[C@H]2C(N)=O)sc1-c1ccnc(C(C)(C)C(F)(F)F)c1`, the Potency is 11.6 µM (active) and 16.6 µM (active).
